The text below walks through data of PubChem BioAssay (NCATS).

Results filed as inconclusive are left out. Active and inactive are the calls of the source. The call rests on the fitted dose curve; in most records, active means well fitted cell-killing curve with a large enough effect; inconclusive means small, poorly fitted or top-dose-only effect; inactive means no such curve, though single readings can be large or run the other way.
Potency means the concentration at half of the fitted maximal effect.

The nature of the assay: qHTS of pediatric cancer cell lines to identify multiple opportunities for drug repurposing: Confirmatory screen for BT-37 cells (AID 1347117).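 Further: viability measured after 48 h of compound exposure; nearly all actives have a fitted effect of over 55% in size.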 As to conditions: BT-37 pediatric cancer cells, viability; activity change, negative = cytotoxic: at 45.9 µM (top of the series). The method in brief:
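Viability after 48 h compound treatment at 37C, 500-1,000 cells/well, read as ATP luminescence with CellTiter-Glo. Primary screens used 11-point (MIPE, 0.78 nM-46 µM) or 8-point (NPC, 0.59 nM-46 µM) final concentrations; follow-up screens used 11-point dilutions.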
On the technique in general: In qHTS, concentration-response curves come from the screen itself.
Regarding `CNC(=O)Nc1ccc(-c2nc(N3CC4CCC(C3)O4)c3cnn(C4CCC5(CC4)OCCO5)c3n2)cc1`, the Potency is 0.104 µM (active).

With `CS(=O)(=O)N1CCc2c(-c3cnc(N)nc3)nc(N3CCOCC3)nc21`, the Potency was 5.85 µM (active).

Regarding `COc1cc2ncnc(Nc3cccc(Br)c3)c2cc1OC`, the Potency is 18.5 µM (active).

As for `COc1cc(OC)c(C=CS(=O)(=O)Cc2ccc(OC)c(NCC(=O)O)c2)c(OC)c1`, the Potency was 0.657 µM (active).

`CN(CC(=O)N(Cc1ccc(C2CCCCC2)cc1)c1ccc(C(=O)O)c(O)c1)S(=O)(=O)c1c(F)c(F)c(F)c(F)c1F`: the Potency is 26.1 µM (active).

In the case of `Cn1cc(-c2cnn3c(N)c(Br)c([C@H]4CCCNC4)nc23)cn1`, the Potency is 3.69 µM (active).

On to `COC(=O)C1C2CC3c4[nH]c5cc(OC)ccc5c4CCN3CC2CC(OC(=O)c2cc(OC)c(OC)c(OC)c2)C1OC` (stereo not drawn), for which the Potency was 1.47 µM (active).

Turning to `NS(=O)(=O)OC[C@@H]1C[C@@H](n2ccc3c(N[C@H]4CCc5ccccc54)ncnc32)C[C@H]1O`, the Potency result is “inactive”.
